# Only some compounds are listed: those with a hit (about 4.7% of all), similar ones and a draw of the others.
# GDH-TPI counter-1: GDH-TPI coupled enzyme inhibition counter-screen | AID 588335 | hit rate 1.2% among 360,000 | inhibition, % at 4.8 µM | GDH-TPI coupled enzyme counterscreen, NADH absorbance;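 note: 0% = DMSO wells and 100% = wells lacking the enzyme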
# DUSP3 inh: DUSP3 (human) phosphatase inhibition; recombinant VHR phosphatase, pNPP absorbance; P51452; hit rate 0.52% among 290,000; AID 1654; inhibition, % at 13.3 µM; in the data active = inhibition above about 50%
# RecA intein inh: blocks M. tuberculosis RecA intein splicing; P9WHJ3; cell-free RecA intein splicing, fluorescence; inhibition, % (no concentration beside the values); hit rate 0.75% among 290,000; AID 2221; in the data active = inhibition above about 30%;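 note: 0% = vehicle wells and 100% = reference inhibitor control wells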
# 3CLpro inhibitor: SARS-CoV 3CLpro protease inhibition; recombinant SARS-CoV 3CLpro, quenched FRET peptide cleavage; inhibition, % at 6 µM; hit rate 0.14% among 290,000; AID 1706; in the data active = inhibition above about 12%
# CCHF vOTU inh: CCHFV vOTU protease inhibition | Pep-AMC fluorescence | inhibition, % at 11.5 µM | hit rate 0.55% among 370,000; note: 0% = vehicle wells with enzyme and 100% = no enzyme wells
# Mtb FBA inh: inhibits M. tuberculosis FBA enzyme; hit rate 2.3% among 360,000; inhibition, % at 1 µM; AID 588726; P9WQA3; purified M. tuberculosis FBA, fluorescence read-out; in the data active = inhibition above about 27%;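 note: 0% = vehicle and 100% = reference inhibitor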
# Mtb FBA inh conf: Mtb FBA inhibition, confirmed. shares compounds with Mtb FBA inh. purified M. tuberculosis FBA, fluorescence read-out. inhibition, % at 1 µM. hit rate 78% among 5,600. AID 651616; in the data active = inhibition above about 27%;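 note: 0% = vehicle wells and 100% = reference inhibitor wells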
# GDH-TPI counter-2: GDH-TPI inhibition counter-screen for FBA inhibitors. shares compounds with Mtb FBA inh. GDH-TPI coupled enzyme counterscreen, fluorescence. inhibition, % at 1 µM. hit rate 81% among 5,600. AID 652141; in the data active = inhibition above about 10%
# * marks the source's active call; other numbers are inactive results; . = no result given; + = active, no number. Cut-off read from the data, not from the text of the source, unless noted: active = inhibition above about 30%; inactive = the rest.
SMILES,GDH-TPI counter-1,DUSP3 inh,RecA intein inh,3CLpro inhibitor,CCHF vOTU inh,Mtb FBA inh,Mtb FBA inh conf,GDH-TPI counter-2
COc1ccccc1-c1cc(C(F)(F)F)nc(N2CCCC2)n1,-0.9,19.2,.,-1.4,9.4,2.0,.,.
Cc1cc(=O)oc2cc(OCC(=O)OCC(=O)Nc3ccccc3F)ccc12,8.7,10.2,-0.4,-1.4,-34.0,54.0*,169.4*,146.7*
CC(=O)Oc1ccc(-c2csc(Nc3cccc(C)n3)n2)cc1,2.5,-28.8,0.5,-1.0,0.8,0.7,.,.
Cc1cccn2c(=O)c3cc(C#N)c(=NC(=O)c4cccs4)n(CC(C)C)c3nc12,1.5,17.9,-80.8,-1.3,-16.0,35.4*,+,190.1*
COc1ccccc1C(=O)NC1CCCCN(Cc2cccc(C(F)(F)F)c2)C1=O (configuration not stated),.,.,.,.,18.8,.,.,.
COc1ccc(N(C)C(=O)CCC(=O)Nc2ccc3nc(N4CCOCC4)cc(C)c3c2)c(OC)c1,5.8,8.1,-2.0,-3.6,-51.2,14.3,.,.
CC(=O)c1cc(F)c(N2CCN(C(=O)COc3ccccc3F)CC2)cc1C,6.6,3.3,-2.8,0.1,6.8,38.1*,9.4,5.7
CN(C)c1ccc(/C=C(/C(=O)c2ccc(Cl)cc2Cl)n2cncn2)cc1,-6.6,8.3,1.8,2.4,5.7,-41.0,.,.
COc1ccc2oc(-c3ccccc3)c(C(N)=O)c2c1,20.6,5.0,-1.9,2.7,-37.2,99.0*,109.5*,87.8*
CCc1ccc(CN(C)C(=O)c2cc(=O)c3ccccc3o2)cc1,-16.3,-10.2,.,4.8,8.2,-2.0,.,.
CCn1c(=O)c(C(=O)CN(C)Cc2ccc(F)cc2)c(N)n(Cc2ccccc2)c1=O,0.0,29.7,-0.8,3.6,-7.0,2.4,.,.
Cc1cc2nc(-c3ccccc3)c(Cc3cccc(Cl)c3)n2c(C)c1Br,.,.,.,.,21.7,.,.,.
COc1ccc2c(O)c(-c3c(C)cc(C)cc3C)c(=O)[nH]c2c1,17.1,.,2.0,.,-12.6,46.4*,-6.1,-6.7
CC12CCC(C(=O)N(NC(=O)c3cc(Cl)ccc3O)C1=O)C2(C)C (configuration not stated),5.7,10.7,-1.9,-7.2,-31.7,44.2*,-0.1,-7.3
O=[N+]([O-])c1cc(Cl)ccc1N1CCCC1,-0.9,14.7,-8.2,-2.0,-14.6,0.4,.,.
CC(=O)C1=C(O)C(=O)N(CCc2ccccc2)C1c1ccccc1[N+](=O)[O-] (configuration not stated),5.0,-10.0,-1.8,4.6,-8.0,6.8,.,.
CS(=O)(=O)NN1C(=O)c2ccccc2NC12CCCC2,6.7,-8.1,-15.3,1.2,-104.6,34.7*,130.8*,106.7*
Cc1ccc(-c2ccc(CCC(=O)O)n2CC2CCCO2)cc1 (configuration not stated),-1.3,18.9,-14.6,4.1,-55.9,40.7*,91.7*,60.1*
Cc1ccc2[nH]c3c(=O)n(Cc4ccncc4)cnc3c2c1,-1.6,4.0,-1.8,1.4,-10.6,28.9*,+,182.0*
COc1ccc(CCNC(=O)c2noc(C)c2[N+](=O)[O-])cc1OC,5.6,27.4,1.5,-4.6,-5.2,-1.0,.,.
Clc1ccccc1Nc1nnc(-c2ccncc2)s1,17.3,8.8,-0.9,-0.1,-0.5,1.7,.,.
CSc1ncc(Cl)c(C(=O)Nc2cccc(Cl)c2)n1,6.9,34.2,3.5,-1.1,13.2,0.6,.,.
CCCn1c(=O)[nH]c(=O)c2c1nc(-c1cc([N+](=O)[O-])ccc1Cl)n2CCOC,-12.0,24.0,1.4,-2.3,8.5,-1.8,.,.
CCC(=O)Nc1ccc2c(c1)nc1n2CCN(C2CCCCC2)C1,2.5,21.7,-0.4,4.6,-9.1,61.9*,92.3*,90.8*
CC(C)NC(=S)N/N=C/C1=CCC2CC1C2(C)C (configuration not stated),3.7,7.6,3.9,-6.0,25.1,-1.9,.,.
SMILES,GDH-TPI counter-1,DUSP3 inh,RecA intein inh,3CLpro inhibitor,CCHF vOTU inh,Mtb FBA inh,Mtb FBA inh conf,GDH-TPI counter-2
O=C(N/N=C/c1ccc2c(c1)OCO2)c1cc2ccccc2o1,5.6,-11.3,-3.6,-1.0,-4.6,0.4,.,.
O=C(CSc1nc2c([nH]c3ccccc32)c(=O)n1-c1ccccc1F)NCC1CCCO1 (configuration not stated),1.4,-0.2,1.7,-3.6,-22.6,36.3*,89.4*,52.6*
COc1ccc(OC)c(/C=C/C(=O)NCCc2nc3ccccc3[nH]2)c1,16.1,0.0,.,4.0,-60.4,50.0*,82.9*,52.8*
COC(=O)C1=CN(Cc2cccs2)C=C(C(=O)OC)C1c1cccc(Cl)c1,6.8,13.4,-6.2,3.0,-55.8,71.1*,64.9*,53.4*
COC(=O)c1ccc2c(=O)sc(N3CCC(C(N)=O)CC3)nc2c1,-2.2,25.3,-40.6,-8.4,-59.2,39.9*,72.3*,60.9*
COc1cccc(CN(C)C(=O)[C@@H](Cc2ccccc2)NC(=O)[C@H]2O[C@@H](n3ccc(=O)[nH]c3=O)[C@H](O)[C@@H]2O)c1,.,.,.,.,-2.4,.,.,.
COc1ccc(-c2ccc(-c3nnc(Cc4ccc(OC)c(OC)c4)o3)cc2)cc1,14.7,10.2,.,-2.4,-2.2,39.0*,-3.7,-2.4
CCOC(=O)NN1C(=O)c2ccccc2NC1C (configuration not stated),0.3,-14.0,-4.0,-2.1,-86.2,72.5*,146.3*,116.4*
Cc1ccc(CN2CC(N3CC=CC3)CS2(=O)=O)cc1 (configuration not stated),.,.,.,.,1.8,0.1,.,.
Cn1cccc1CC(=O)N/N=C/C(Cl)=C/c1ccccc1,7.7,4.0,3.1,3.3,-1.4,6.1,.,.
CC(=O)Nc1ccc(-c2cc(C(=O)O)c3ccccc3n2)cc1,13.0,-3.6,.,3.8,-25.4,56.0*,+,195.2*
CCCCOc1ccccc1C1C(C(=O)OC)=CN(CC)C=C1C(=O)OC,20.4,31.1,-113.4,-8.2,-110.0,62.8*,7.4,1.4
COc1ccc(OC)c(/C=C/C(=O)N(C)CC(=O)Nc2ccc(C)cc2)c1,24.7,-7.4,-34.0,2.0,-80.5,22.8,.,.
COc1cc(S(=O)(=O)NC2CCCCC2)c(C)cc1C,-2.4,13.0,3.1,-1.5,8.6,-2.1,.,.
COc1ccc(C)cc1NC(=O)COC(=O)Cc1c[nH]c2ccccc12,5.4,.,.,.,3.9,-1.9,.,.
CCOC(=O)NN1C(=O)c2ccccc2NC1c1ccccc1F (configuration not stated),2.2,12.0,0.8,-3.0,-63.2,37.2*,51.0*,32.3*

# Screening data (PubChem)
